Where a name gives a salt, the structure may show the parent alone.
System: Danio rerio larvae (5 dpf)
Assay: optomotor response to blue moving lines, difference vs DMSO (percentage points (treated minus DMSO)); higher = more of the behaviour than the DMSO vehicle control
Details: 10 µM; exposure time: 3 h pre-incubation + 3 h imaging
Protocol: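 5-dpf wild-type zebrafish larvae were imaged in 96-well plates. They were treated with 190 Tocris FDA-approved drugs at 10 µM (1 µl/ml DMSO) for 3 h before and 3 h during imaging at 28.5 °C, 48 larvae per drug. Automated image analysis gave % time moving and optomotor responses. Values are drug group mean minus DMSO vehicle mean (n=844), in percentage points, for 10 behaviours.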

Compound | optomotor response to blue moving lines
CC[C@@H](C(N)=O)N1CCCC1=O [Levetiracetam] | 6.19
COc1cc2c(cc1OC)C1CC(=O)C(CC(C)C)CN1CC2 (configuration not stated) [Tetrabenazine] | -7.81
Cc1cccc([C@H](C)c2c[nH]cn2)c1C [Dexmedetomidine hydrochloride] | -12.4
COc1ccc(C(CN(C)C)C2(O)CCCCC2)cc1 (configuration not stated) [Venlafaxine hydrochloride] | 3.9
O=c1[nH]c2ccccc2n1C1CCN(CCCC(c2ccc(F)cc2)c2ccc(F)cc2)CC1 [Pimozide] | -7.76
CC(C)C[C@H]1C(=O)N2CCC[C@H]2[C@]2(O)O[C@](NC(=O)[C@@H]3C=C4c5cccc6[nH]c(Br)c(c56)C[C@H]4N(C)C3)(C(C)C)C(=O)N12 [Bromocriptine mesylate] | -29.3
N[C@@H]1C[C@H]1c1ccccc1 [Tranylcypromine hydrochloride] | 13.5
C=CCN1C[C@H](C(=O)N(CCCN(C)C)C(=O)NCC)C[C@@H]2c3cccc4[nH]cc(c34)C[C@H]21 [Cabergoline] | -0.85
CN1C[C@H](C(=O)N[C@]2(C)O[C@@]3(O)[C@@H]4CCCN4C(=O)[C@H](Cc4ccccc4)N3C2=O)C[C@@H]2c3cccc4[nH]cc(c34)C[C@H]21 [Dihydroergotamine mesylate] | 12.8
CCN(C)C(=O)Oc1cccc([C@H](C)N(C)C)c1 [Rivastigmine tartrate] | 1.1
C=C1C[C@@H]2[C@H](CC[C@]3(C)C(=O)CC[C@@H]23)[C@@]2(C)C=CC(=O)C=C12 [Exemestane] | -2.19
CC(O)(CS(=O)(=O)c1ccc(F)cc1)C(=O)Nc1ccc(C#N)c(C(F)(F)F)c1 (configuration not stated) [Bicalutamide] | -16.6
